Results taken from PubChem BioAssay.
Calls of active or inactive are those of the source.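 How the source made its calls, unless noted: active means inhibition at or above 50% at 10 µM; inactive means inhibition below 50%.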

Legend:
[1] = inhibitors of TNFa-induced NFkB p65 translocation, primary screen, imaging, HUVEC, MLSMR starter and 10KST1 sets (AID 438;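 active means inhibition above 20% together with a positive visual image hit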;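 further: compound added about 3h40 before a 20 min TNFalpha stimulation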;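 on inhibition: signal is the nuclear over cytoplasmic p65 intensity ratio per well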); settings: HUVEC TNFa-induced p65 nuclear translocation; cell count: measured here: nuclei count (cytotoxicity indicator), at 2.08 µM; inhibition: at 2 µM, stronger effect = higher value, 0% TNFa-plus-vehicle, 100% no-TNFa wells
[2] = reduction of polyQ htt aggregates in cells – imaging, exon1htt(103Q)mCFP cells, high-content imaging, primary screen (AID 483;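 active means visual image review flags a hit and inhibition of aggregation exceeds 20%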;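 further: compound exposure lasted 3 days before fixation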;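 on nuclei count: percent of the per-plate median nuclei count of sample wells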); settings: exon1htt(103Q)mCFP cell line, aggregate imaging, at 2 µM; inhibition of aggregation: stronger effect = higher value; nuclei count: measured here: cell count, toxicity
[3] = endothelial E-selectin expression blockers – imaging, HUVEC, immunofluorescence, MLSMR starter and 10KST1 sets, primary screen (AID 487;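 active means visually confirmed hit in the image check and inhibition above 20%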;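 on inhibition: signal is fraction of cell area covered by stained E-selectin grains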;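 on nuclei count: 100% = median nuclei count of all wells on the same plate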); settings: HUVEC TNFalpha-induced E-selectin immunofluorescence imaging, at 2 µM; inhibition: stronger effect = higher value; nuclei count: measured here: cell number, toxicity
[4] = biological target: Voltage-gated potassium channel subunit beta-2 (Rattus norvegicus) (UniProt P62483); assay: inhibitors of rat Kvbeta2 reductase activity – biochemical, NADPH fluorescence, primary screen (AID 622;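 active means fluorescence slope higher than the sample average by over 3 SD, cut at about -0.22 in these data, passing the limit was not always enough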;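 further: slope of raw intensity against log time taken from 70 to 1610 s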); settings: recombinant KvBeta, 4-cyanobenzaldehyde reduction, at 10 µM, stronger effect = higher value
Voltage-gated potassium channel subunit beta-2 (Rattus norvegicus), sequence (P62483 whole entry, looked up): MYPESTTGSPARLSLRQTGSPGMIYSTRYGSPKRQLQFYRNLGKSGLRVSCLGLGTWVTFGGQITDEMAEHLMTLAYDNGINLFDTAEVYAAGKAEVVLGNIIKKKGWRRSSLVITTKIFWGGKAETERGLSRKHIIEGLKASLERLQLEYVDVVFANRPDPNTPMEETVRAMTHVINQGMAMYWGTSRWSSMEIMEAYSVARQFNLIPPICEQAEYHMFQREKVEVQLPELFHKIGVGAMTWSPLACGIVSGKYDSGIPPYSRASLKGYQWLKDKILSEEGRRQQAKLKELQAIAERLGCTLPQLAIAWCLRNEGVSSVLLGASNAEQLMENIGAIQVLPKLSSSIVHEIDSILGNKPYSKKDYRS

[5] = biological target: Voltage-gated potassium channel subunit beta-2 (Rattus norvegicus) (UniProt P62483); assay: enhancers of rat Kvbeta2 NADPH turnover – biochemical, NADPH fluorescence, primary screen (AID 623;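 active means NADPH fluorescence slope more negative than the mean of all samples by about 3 SD, 99.7% confidence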;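 further: fluorescence intensity change per second fitted from 20 to 320 s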); settings: Recombinant KvBeta, NADPH fluorescence decrease slope, 10 min; at 10 µM; stronger effect = lower value
[6] = biological target: Alpha-2C adrenergic receptor (Homo sapiens) (UniProt P18825); assay: compounds altering alpha2C-coupled GIRK flux – cell-based, HEK293 alpha2C/GIRK1/2, thallium flux, primary screen (AID 624;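 active means fluorescence slope after compound addition differing from the mean of all screened samples at 99.7% confidence, in either direction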;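 further: slope of fluorescence ratio to pre-addition baseline per second over 15 to 24 s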); settings: thallium flux BTC fluorescence, at 10 µM, actives lie on both sides
Alpha-2C adrenergic receptor (Homo sapiens), sequence (P18825 whole entry, looked up): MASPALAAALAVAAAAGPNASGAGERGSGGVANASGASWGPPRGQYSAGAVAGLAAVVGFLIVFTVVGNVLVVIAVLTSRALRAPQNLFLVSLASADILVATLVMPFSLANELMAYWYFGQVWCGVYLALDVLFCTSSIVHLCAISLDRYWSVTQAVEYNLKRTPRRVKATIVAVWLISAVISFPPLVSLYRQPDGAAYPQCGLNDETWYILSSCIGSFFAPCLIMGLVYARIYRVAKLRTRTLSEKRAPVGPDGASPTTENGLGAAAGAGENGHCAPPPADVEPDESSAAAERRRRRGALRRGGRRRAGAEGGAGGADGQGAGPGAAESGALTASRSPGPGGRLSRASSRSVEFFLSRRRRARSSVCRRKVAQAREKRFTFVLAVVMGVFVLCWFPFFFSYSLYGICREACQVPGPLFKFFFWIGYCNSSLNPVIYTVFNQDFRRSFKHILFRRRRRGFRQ

[7] = blockers of RIG-like receptor reporter activation – cell-based, Sendai virus stimulus, luciferase, 10K MLSCN set, TLR/RLR signaling modifier project, primary screen (AID 602276); settings: HEK293 RL24 IRF3 luciferase reporter, at 10 µM, stronger effect = higher value;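 further: firefly luciferase from ISG56 promoter only with Renilla not read in this screen; 0% = Sendai virus plus DMSO and 100% = medium plus DMSO without virus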
[8] = TLR3 IRF3 reporter activation blockers – cell-based, poly I:C stimulus, luciferase, 10K MLSCN set, primary screen (AID 602277;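 active means inhibition of the reporter signal at or above 50%; inactive means inhibition below 50%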); settings: HEK293-TLR3 RL24 IRF3 luciferase reporter, at 10 µM, stronger effect = higher value

Row | Compound | cell count [1] | inhibition [1] | inhibition of aggregation [2] | nuclei count [2] | inhibition [3] | nuclei count [3] | fluorescence slope [4] | NADPH fluorescence slope [5] | slope [6] | inhibition [7] | inhibition [8]
1 | Cn1c(SCC(=O)c2cc3ccccc3o2)nnc1-c1ccccc1 | 621 | 8% (inactive) | -8.5% (inactive) | 66% | -44.5% (inactive) | 106% | -0.527 (inactive) | -2.6e-05 (inactive) | 0.00718 (inactive) | 10.2% (inactive) | 16.3% (inactive)
2 | CC(NC(=O)C1CC1)C(c1cccs1)N1CCN(c2ccccc2)CC1 (centres undefined) | 884 | 4.2% (inactive) | -7.2% (inactive) | 100% | -17.3% (inactive) | 116% | -0.495 (inactive) | -3e-05 (inactive) | 0.00607 (inactive) | 6.3% (inactive) | 23.6% (inactive)
3 | COc1ccc(OC)c(NC(=O)c2nnn(Cc3ccc(Br)cc3F)c2N)c1 | 777 | 0.6% (inactive) | 20.9% (inactive) | 99.3% | -25.4% (inactive) | 116% | -0.525 (inactive) | -1.8e-05 (inactive) | 0.00503 (inactive) | 1.6% (inactive) | 5.74% (inactive)
4 | CCCN1C2CCCC1CC(NC(=O)Nc1cccc(C(C)=O)c1)C2 (centres undefined) | 418 | -10.3% (inactive) | -17% (inactive) | 97% | -138% (inactive) | 180% | -0.637 (inactive) | 1.7e-05 (inactive) | 0.00567 (inactive) | 23.1% (inactive) | 37.8% (inactive)
5 | Cc1cc2c(cc1C)-c1nnnn1C(C)(C)C2 | 655 | 2.4% (inactive) | 13.2% (inactive) | 91.6% | 67.5% (active) | 88.2% | -0.421 (inactive) | -3e-05 (inactive) | 0.00748 (inactive) | -16.2% (inactive) | 82.3% (active)
6 | C=CCN(CC=C)C(=O)c1ccncc1 | 267 | -14% (inactive) | 4.9% (inactive) | 53.2% | -86.3% (inactive) | 110% | -0.501 (inactive) | 1.1e-05 (inactive) | 0.00479 (inactive) | 4.76% (inactive) | 5.55% (inactive)
7 | COc1ccc(C(=O)NCCSc2ccccn2)cc1 | 778 | 4.4% (inactive) | 3.3% (inactive) | 101% | 48% (inactive) | 95% | -0.478 (inactive) | -6.9e-05 (inactive) | 0.00549 (inactive) | -6.19% (inactive) | -64.3% (inactive)
8 | O=C(COC(=O)CCC1CCCC1)Nc1ccc(Cl)cn1 | 429 | -4.8% (inactive) | -13.9% (inactive) | 115% | -27.8% (inactive) | 108% | -0.345 (inactive) | -5.6e-05 (inactive) | 0.00786 (inactive) | -6.45% (inactive) | 3.24% (inactive)
9 | Cn1c(-c2ccc(C(C)(C)C)cc2)n[nH]c1=S | 647 | -5.8% (inactive) | -4.8% (inactive) | 77.2% | 47.5% (inactive) | 79.7% | -0.46 (inactive) | -0.000112 (inactive) | 0.00619 (inactive) | -11.8% (inactive) | -25.2% (inactive)
10 | Cn1cccc1Cc1nnc(SCC(=O)Nc2ccccc2F)n1-c1ccc(F)cc1 | 878 | -2.3% (inactive) | -8.8% (inactive) | 108% | -44.3% (inactive) | 113% | -0.561 (inactive) | -8.8e-05 (inactive) | 0.00608 (inactive) | 5.41% (inactive) | 24.9% (inactive)
11 | Cc1ccc2nc(NCCCN3CCOCC3)c(C=NCCCN3CCOCC3)c(=O)n2c1 | 619 | -9.6% (inactive) | -38.5% (inactive) | 10.5% | -49.1% (inactive) | 141% | -0.435 (inactive) | -5.9e-05 (inactive) | 0.00509 (inactive) | 14.7% (inactive) | 33.3% (inactive)
12 | CC(=O)Nc1ccc(S(=O)(=O)N2CCN=C2C)cc1 | 246 | 7.6% (inactive) | 14.3% (inactive) | 86.3% | -31.5% (inactive) | 83.1% | -0.62 (inactive) | -1.6e-05 (inactive) | 0.00377 (inactive) | 3.93% (inactive) | 19.7% (inactive)
13 | CC(=O)N1CCN(c2ccc(S(=O)(=O)N3CCCCC3)cn2)CC1 | 719 | 0.8% (inactive) | 4.2% (inactive) | 101% | -6.8% (inactive) | 132% | -0.591 (inactive) | 1.1e-05 (inactive) | 0.00522 (inactive) | 6.79% (inactive) | 8.53% (inactive)
14 | O=C(COC(=O)c1cnccn1)c1ccc(OC(=O)c2ccccc2)cc1 | 214 | -7.5% (inactive) | 21.7% (inactive) | 95.2% | -170% (inactive) | 132% | -0.359 (inactive) | -6.1e-05 (inactive) | 0.00809 (inactive) | 18.9% (inactive) | 35.6% (inactive)
